# Screening data deposited in PubChem BioAssay by National Center for Advancing Translational Sciences (NCATS).
# This is a sample that favours compounds with a hit; in the whole collection about 7.5% have one here.
# SMN2 splice up: SMN2 splice variant enhancement | 2.8% of 210,000 active | Potency, µM (top dose mostly 46.1 µM), for inactives: at the top dose activity change, positive = activation, usual class: activators | AID 1458 | HEK293 SMN2-luciferase splicing reporter, luminescence, 30-36 h; note: % of control where 0% means no effect; nearly all actives have a fitted effect of over 55% in size
#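 HEK293 cells carry an SMN2 minigene-luciferase reporter in which exon 7 inclusion puts luciferase in frame. Cells were seeded at 2000 cells/well, attached for 10-12 hours, then exposed to compounds for 30-36 hours at 37C before ONE-Glo luminescence.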
# ELG1 genotoxic: inducers of genotoxicity in HEK293T ELG1-luciferase cells. HEK293T ELG1-luciferase reporter, luminescence, 16 h. Potency, µM (doses to about 46 µM), inactives show at the top dose activity change, positive = activation, usual class: activators. 1.3% of 330,000 active. AID 504466; note: % of control where 0% means no effect; nearly all actives have a fitted effect of over 60% in size
#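 Reporter readout depends on ELG1 protein level, which increases with genetic stress. After 16 hr compound exposure at 37 °C, luciferase activity was quantified using ONE-Glo.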
# NPC1 promoter act: NPC1 promoter activation. Potency, µM (top dose mostly 9.22 µM), for inactives: at the top dose activation, most hits filed as activators. 2.4% of 320,000 active. Huh7 NPC1 promoter luciferase reporter, 24 h. AID 485313; note: % of control where 0% means no effect; nearly all actives have a fitted effect of over 60% in size
#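 Luminescence read-out of NPC1 promoter-driven luciferase in stably transfected Huh7 cells; compounds delivered in DMSO and left 24 h at 37C, 5% CO2, qHTS titration format.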
# Luc counter: Kinase-Glo luciferase inhibition (counter-screen). 0.28% of 200,000 active. AID 1379. Potency, µM (titrated, usually from 38.3 µM), inactives show at the top dose activity change, negative = inhibition, most hits filed as inhibitors. Kinase-Glo luciferase, ATP luminescence, 8 min; note: % is set by controls: 0 for no effect and ±100 for the full control effect; nearly all actives have a fitted effect of over 60% in size
#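 Compounds were added to a substrate mix at pH 7.2 (50 mM imidazole, 10 uM ATP, within the enzyme's linear range), followed by Kinase-Glo detection reagent; luminescence was measured after 8 minutes at ambient temperature.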
# FLuc modulator: inhibits or activates purified firefly luciferase, miR-21 counter-screen. P08659. purified FLuc, Km substrates, luminescence inhibition. Potency, µM (top dose mostly 57.5 µM), for the others: top-dose activity change, negative = inhibition, hits mostly inhibitors. 6.9% of 360,000 active. AID 588342;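 note: plate controls were vehicle for no effect and reference inhibitor for full effect; nearly all actives have a fitted effect of over 55% in size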
# Target sequence (P08659 whole entry, looked up): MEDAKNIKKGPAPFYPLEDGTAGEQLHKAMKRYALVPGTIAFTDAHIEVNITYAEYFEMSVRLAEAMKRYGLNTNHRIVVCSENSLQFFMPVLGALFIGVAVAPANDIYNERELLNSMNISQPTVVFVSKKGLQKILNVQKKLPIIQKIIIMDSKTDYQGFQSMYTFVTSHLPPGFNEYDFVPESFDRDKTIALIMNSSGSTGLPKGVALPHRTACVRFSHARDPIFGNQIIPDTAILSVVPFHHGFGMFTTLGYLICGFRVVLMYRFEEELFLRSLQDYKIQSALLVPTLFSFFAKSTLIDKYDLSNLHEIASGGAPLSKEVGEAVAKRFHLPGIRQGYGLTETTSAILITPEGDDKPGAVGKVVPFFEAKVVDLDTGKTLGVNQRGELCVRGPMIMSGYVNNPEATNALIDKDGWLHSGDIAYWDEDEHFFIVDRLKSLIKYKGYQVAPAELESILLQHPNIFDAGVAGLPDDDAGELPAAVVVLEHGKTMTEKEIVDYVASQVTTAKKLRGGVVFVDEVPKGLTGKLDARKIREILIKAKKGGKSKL
#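 Purified P. pyralis luciferase (10nM final) with 10uM D-luciferin and 10uM ATP (Km levels) in 50mM Tris acetate pH 7.5, 10mM Mg acetate, 0.01% Tween-20, 0.05% BSA; qHTS 6-point titration, ~60 µM downward; luminescence read.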
# Rab9 prom act: Rab9 promoter activation | Potency, µM (series often up to 9.22 µM), without a hit: at the top dose activation, negative = inhibition, hits mostly activators | Huh7 Rab9 promoter-luciferase reporter, luminescence, 24 h | AID 485297 | 2.8% of 320,000 active; note: % of control where 0% means no effect; nearly all actives have a fitted effect of over 60% in size
#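 Cells were plated at 1500 per well in reduced-serum medium with 10% FBS and left 2 h. Compound in DMSO was then added for 24 h at 37 °C. Reporter signal was read by luminescence after 10 min with luciferase detection reagent.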
# * hit, by the source's call; u = inconclusive; x = not tested or not shown; ! = a repeat was not active; [ ] = another dose, or the depositor's remark. Calls come from the whole dose curve; as a rule, active = well fitted curve in the direction sought with a large enough effect; inconclusive = small, poorly fitted or top-dose-only effect, or another doubt; inactive = no such curve, though single readings can be large; an effect the other way counts as inactive or inconclusive. Potency is the fitted concentration of half-maximal effect.
SMILES,SMN2 splice up,ELG1 genotoxic,NPC1 promoter act,Luc counter,FLuc modulator,Rab9 prom act
O=C(COc1ccc(Cl)cc1)c1ccc(O)cc1O,x,u,29.7%,x,8.49µM*,u
c1ccc(COc2ccc(OCCOCCn3cncn3)cc2)cc1,8.91µM*,5.17µM*,1.41µM*,-2.8%,8.49µM*,1.26µM*
Clc1c(-c2nnc3n2CCC3)sc2ccccc12,8.0%,23.1%,-0.5%,-0.7%,21.3µM*,2.4%
COc1ccc(CC(=O)Nc2ccc(N3CCCC3)c(C)c2)cc1,x,16.2%,17.0%,x,u,12.0%
CC(=O)Oc1ccc(-c2cccc(C(=O)O)c2)cc1,-6.8%,u,11.6%,-3.2%,3.79µM*,-1.2%
Cn1c(C(=O)NCCc2c[nH]c3ccccc23)cc2sccc21,25.1%,14.6µM*,u,1.7%,12µM*,u
COC(=O)c1ccc(C(=O)O)nc1,x,-2.3%,-3.5%,x,-0.2%,-1.6%
CC(C)(C)c1ccc(OCC(=O)Nc2ccncc2)cc1,x,-5.7%,-2.1%,x,6.01µM*,1.4%
[O-][n+]1c(/C=C/c2ccccc2)ccc2ccccc21,x,6.51µM*,3.98µM*,x,0.849µM*,2.82µM*
O=C(COC(=O)c1cccc(S(=O)(=O)NCc2ccccc2)c1)NC1CC1,x,-0.7%,x,x,x,x
CCCS(=O)(=O)Nc1cccc(-c2cn3c(n2)SCC3)c1,x,-0.2%,-1.8%,x,-1.7%,-0.1%
O=[N+]([O-])c1cc(Cl)ccc1-c1nc(-c2ccccc2)no1,17.4%[1.84 µM],u,3.55µM*,-4.4%,1.2µM*,3.16µM*
Cn1cc(CN2CCC(C(O)c3cccs3)CC2)c(-c2ccccc2F)n1 (stereo unspecified),x,3.1%,-1.6%,x,-2.9%,0.5%
Cc1ccccc1NC(=O)CSc1ncc2c(n1)-c1ccccc1N(C)S2(=O)=O,x,x,x,x,-7.8%,x
CN(C)N=Nc1ccc(-c2cn(Cc3ccccc3)cn2)cc1,x,u,2.82µM*,x,19µM*,u
COc1ccc2cc(-c3cn4c(n3)sc3cc(F)ccc34)c(=O)oc2c1,x,x,x,x,9.53µM*,x
Cc1cccc(Cn2cc(SCC(=O)Nc3nccs3)c3ccccc32)c1,8.8%,4.11µM*,u,1.8%,-13.2%,u
O=c1cc(-c2ccccc2F)oc2ccccc12,12.6µM*,u,u,-6.3%,10.7µM*,2.24µM*
C/C(=N\NC(=O)c1ccccc1C)c1cccnc1,x,3.0%,17.5%,x,u,29.1%
CCc1ccc(OC(=O)c2cccnc2)cc1,x,-0.2%,-4.3%,x,10.7µM*,0.1%
CN(C)c1ccc(/C=C(\C#N)c2ccccc2)cc1,x,4.11µM*,28.6%,x,1.35µM*,0.562µM*
COC(=O)Cc1c(C)c2ccc(OC3CCCCC3=O)cc2oc1=O (stereo unspecified),x,4.5%,21.9%,x,u,22.5%
Cc1ccc(-c2nc3ccsc3c(=O)o2)cc1,105.4%,18.4µM*,2.82µM*,-11.7%,2.69µM*,2.51µM*
CC(=O)N1CCc2cc(S(=O)(=O)NCCC(=O)Nc3ccc4c(c3)OCCO4)ccc21,u,u,25.8%,3.1%,15.1µM*,26.1%
c1ccc(-c2ccc(-c3csnn3)cc2)cc1,u,13.4%,2.24µM*,-5.6%,u,2µM*
SMILES,SMN2 splice up,ELG1 genotoxic,NPC1 promoter act,Luc counter,FLuc modulator,Rab9 prom act
COc1ccc2c(C)cc(SCC(=O)c3ccc4c(c3)OCO4)nc2c1,-11.1%,-7.0%,-1.0%,0.9%,u,6.8%
CC1CCN(c2ncnc3c2cnn3-c2ccccc2)CC1,12.6µM*,1.46µM*,0.891µM*,-3.9%,2.13µM*,0.631µM*
Cc1ccc(C(=O)Nc2ncc(C)s2)o1,12.6µM*,u,3.16µM*,u,10.7µM*,3.98µM*
Cc1ccc(-c2nnc(Nc3ccc(Br)cc3)c3ccccc23)cc1S(=O)(=O)N1CCOCC1,x,x,x,x,-3.6%,x
Cc1ccc(/C=N/Nc2ccc(C(=O)O)cc2)s1,-98.5%,u,u,u,0.536µM*,u
CCOC(=O)c1cnc2c(Cl)cc(Cl)cc2c1Nc1ccccc1OC,-14.3%,x,x,x,-0.4%,x
CC1CN(C(=O)COc2ccc3c(-c4ccccc4)cc(=O)oc3c2)CC(C)O1 (stereo unspecified),x,1.7%,-1.3%,x,u,2.0%
O=C(O)c1c(Cl)nc2ccccn12,0.5%,0.0%,-5.2%,1.8%,2.3%,8.4%
Cc1ccc(C(=O)NCC(=O)OCC(=O)NC2CCS(=O)(=O)C2)cc1C (stereo unspecified),-6.3%,-3.2%,0.0%,-4.0%,u,1.2%
O=C(Nc1nc2c(s1)CCCC2)c1ccc(N2C(=O)CCC2=O)cc1,x,u,u,x,19µM*,u
Cc1ccc(N=Nc2ccc(O)c3ncccc23)cc1C,x,9.8%,-18.4%,-9.2%,10.7µM*,-9.0%
Cc1[nH]c2ccccc2c1C(=O)/C=C\c1ccccc1Cl,u,u,u,-3.6%,6.01µM*,u
Fc1ccc(-n2cc(-c3ccccc3)c3c(NC4CCCCC4)ncnc32)cc1,x,x,x,x,-4.6%,x
CN1c2ccsc2/C(=N/Nc2ccc(F)cc2)CS1(=O)=O,u,u,u,0.8%,19µM*,u
CCn1c(-c2cc(-c3ccccc3OC)nc3ccccc23)n[nH]c1=S,19.8%,-8.3%,-1.2%,4.3%,0.9%,-0.3%
Cc1ncsc1CCOC(=O)c1cccc([N+](=O)[O-])c1,5.2%,1.3%,-2.0%,-3.9%,19µM*!,-5.3%
CCOC(=O)c1cc(-c2ccc(C)cc2)nn1Cc1ccccc1,u,x,x,x,7.57µM*,x
O=C(NCCc1c[nH]c2ccccc12)c1cc(Cl)c2c(c1)OCO2,x,u,2.51µM*,x,23.9µM*,1.41µM*
Cc1ccc2nc(NC(=O)c3ccccn3)sc2c1,x,0.164µM*,u,x,0.169µM*,u
COC(=O)C1=C(O)/C(=C\c2ccc(CNC(=O)C(=O)Nc3ccc(C)c(C)c3)o2)N=C1C,-15.2%,7.8%,-1.2%,-3.6%,u,-4.7%
CCCOc1cccc(-c2cc(-c3n[nH]c(=S)n3CC)c3ccccc3n2)c1,-12.8%,-3.4%,-2.3%,-5.4%,16.9µM*,-2.3%
COc1ccc(NC(=O)/C(C#N)=C/c2ccc(-c3ccccc3C(=O)O)o2)cc1,x,6.9%,22.5%,x,6.75µM*,17.4%
Cc1ccc(CC(=O)Nc2nc3c(s2)CCCC3)cc1,x,25.6%,9.3%,-2.0%,u,7.5%
CC(=O)c1cccc(NC(=O)NC2CCCCCCC2)c1,x,1.6%,25.4%,x,16.9µM*,24.2%
